Sm TGR inh: blocks Schistosoma mansoni thioredoxin glutathione reductase; actives 3% (n = 360,000); purified TGR, DTNB reduction, TNB absorbance 405 nm; AID 485364; Potency, µM (doses to about 114 µM), inactives show at the highest dose activity change, negative = inhibition, usual class: inhibitors; also: potency is read from the fitted curve at half-maximal effect; % is scaled to controls: 0 for no effect and ±100 for the full control effect; nearly all actives have a fitted effect of over 60% in size
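TGR 20 nM + NADPH 100 uM (dispensed conc.), cpd preinc 15 min RT; start with NADPH (500 uM addition) then DTNB (15 mM addition). Kinetic TNB absorbance, 405 nm filter. Four-parameter Hill fit across titration.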
Shiga inhibitor: blocks Shiga toxin action in Vero cells; inhibition, % at 38.7 µM; Vero cells, Shiga toxin protein synthesis inhibition reporter; actives 9.2% (n = 290,000); AID 2315; in the data active = inhibition mostly above about 28%, no sharp cut-off; inactive = mostly below about 43%; also: 0% is about no effect
Giardia FBPA inh: inhibitors of Giardia lamblia fructose-1,6-bisphosphate aldolase. purified Giardia FBPA. Potency, µM (highest dose often 59.6 µM), for the others: top-dose activity, negative = inhibition, hits mostly inhibitors. actives 0.71% (n = 290,000). AID 2451; also: potency is read from the fitted curve at half-maximal effect; % is scaled to controls: 0 for no effect and ±100 for the full control effect; nearly all actives have a fitted effect of over 55% in size
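40 nM FBPA preincubated 10 min at RT with compound (up to 57.5 uM final), then substrate plus GAPDH/TPI/NAD/arsenate coupling and diaphorase/resazurin added. Fluorescence read after 20 min at RT, 525/598 nm.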
CHX counter: affects cycloheximide protein synthesis inhibition readout, counter-screen. cell reporter, cycloheximide protein synthesis inhibition counterscreen. max response, %. actives 12% (n = 300,000); in the data active = max response mostly above about 13%, no sharp cut-off; inactive = mostly below about 14%; also: read at 38.3 µM for the half of the compounds with a filed dose; 0% is about no effect
Tb PYK inh: blocks Trypanosoma brucei pyruvate kinase; Q57TT1; TbPYK enzyme, Kinase-Glo Plus ATP luminescence, 45 min; Potency, µM (doses to about 76.8 µM), for the others: top-dose activity, negative = inhibition, usual class: inhibitors; actives 0.12% (n = 410,000); also: potency is read from the fitted curve at half-maximal effect; % is scaled to controls: 0 for no effect and ±100 for the full control effect; nearly all actives have a fitted effect of over 50% in size
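T. brucei PYK with substrate was exposed to pin-transferred compounds across a concentration series, then started with 130 uM ADP (final). After 45 min at room temperature, Kinase-Glo Plus luminescence was read, normalized and curve-fitted.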
LmPK inh: inhibitors of Leishmania mexicana pyruvate kinase; AID 1721; Q27686; Potency, µM (series often up to 57.5 µM), inactives show top-dose activity change, negative = inhibition, most hits filed as inhibitors; purified LmPK, Kinase-Glo ATP luminescence, 1 h; actives 0.37% (n = 290,000); also: potency is read from the fitted curve at half-maximal effect; % is scaled to controls: 0 for no effect and ±100 for the full control effect
Target sequence (Q27686 whole entry, looked up): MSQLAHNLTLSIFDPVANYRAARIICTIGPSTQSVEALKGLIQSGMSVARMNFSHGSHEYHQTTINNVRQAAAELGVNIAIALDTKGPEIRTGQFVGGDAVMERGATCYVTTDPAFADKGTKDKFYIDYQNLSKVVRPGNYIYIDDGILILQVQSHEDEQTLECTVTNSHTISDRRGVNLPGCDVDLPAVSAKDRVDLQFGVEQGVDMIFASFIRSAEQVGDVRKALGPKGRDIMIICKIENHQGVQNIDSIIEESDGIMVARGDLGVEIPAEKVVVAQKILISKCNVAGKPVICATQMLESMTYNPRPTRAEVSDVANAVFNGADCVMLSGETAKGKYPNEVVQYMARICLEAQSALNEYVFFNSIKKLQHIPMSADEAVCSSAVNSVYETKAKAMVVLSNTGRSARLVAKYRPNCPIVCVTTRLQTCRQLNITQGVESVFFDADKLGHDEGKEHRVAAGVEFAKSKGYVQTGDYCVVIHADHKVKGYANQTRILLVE
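Purified LmPK (0.1 nM) converted ADP (0.1 mM) to ATP with PEP (0.5 mM) in imidazole buffer pH 7.2 with KCl and MgCl2, 1 h at room temperature. ATP was read by Kinase-Glo luminescence; data normalized to uninhibited and no-enzyme controls.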
* marks the source's active call; other numbers are inactive results; ? = inconclusive; . = not tested or not shown; [ ] = another dose, or the depositor's remark. This excerpt belongs to a sample that is enriched for hits. Unless noted, calls follow the shape of the dose curve; as a rule, active = well fitted curve in the direction sought with a large enough effect; inconclusive = small, poorly fitted or top-dose-only effect, or another doubt; inactive = no such curve, though single readings can be large; an effect the other way counts as inactive or inconclusive.

SMILES | Sm TGR inh | Shiga inhibitor | Giardia FBPA inh | CHX counter | Tb PYK inh | LmPK inh
Cc1nn(C)c2nc(NNC(=O)Nc3cc(Cl)nc(Cl)c3)cc(C(C)C)c12 | . | 14 | -2% | 4 | . | .
CCOc1cccc(-c2nc3cc(C)ccc3o2)c1 | ? | 63 | 5% | 31* | -3% | ?
Cc1cc(C)n(C(C)CC(=O)Nc2ccc(Cl)cc2C)n1 (stereo not drawn) | 0% | . | . | . | 8% | .
Nc1ccc(C(=O)Oc2ccccc2)c(O)c1 | . | . | -11% | . | 0% | .
COc1ccc(NC(=O)/C(=C\c2ccc(OC)c(OC)c2)NC(=O)c2ccco2)cc1 | -38% | -18 | . | 2 | 1% | -10%
CC(=O)[C@@H]1CC[C@@H]2[C@@H]3C[C@H](C)C4=CC(=O)CC[C@@]4(C)[C@H]3[C@H](O)C[C@]21C | . | . | 3%[21.7 µM] | . | -4%[33.2 µM] | .
COc1ccc(-c2nc(C)c(CCNC(=O)C(=O)Nc3cc(C)cc(C)c3)s2)cc1OC | 2% | . | . | . | -8% | .
CC(C)CC(NC(=O)C(COC(C)(C)C)NC(=O)C(Cc1ccc(O)cc1)NC(=O)C(CO)NC(=O)C(Cc1c[nH]c2ccccc12)NC(=O)C(Cc1cnc[nH]1)NC(=O)C1CCC(=O)N1)C(=O)NC(CCCN=C(N)N)C(=O)N1CCCC1C(=O)NNC(N)=O (stereo not drawn) | . | 15 | 4% | -8 | 2% | .
Cn1c(SCc2ccccn2)nnc1-c1cnccn1 | 2% | 57* | -8% | 38* | 6% | -5%
CCn1c(=O)cc(SCC(=O)Nc2ccc(C)c(F)c2)c2ccccc21 | 4% | . | . | . | 3% | .
COc1ccccc1OCCCn1c(=O)oc2ccccc21 | -6% | 43* | -10% | 24* | -1% | 5%
COC(=O)/C=C\c1cc(O)ccc1O | . | . | -19% | . | . | .
COc1cc(CC(=O)NCC(C)(C)N2CCOCC2)cc(OC)c1OC | -2% | -23 | 5% | -3 | -2% | -1%
CCn1ncc([N+](=O)[O-])c1C(=O)Nc1ccc(C(=O)N2CCCCC2)cc1 | -20% | -6 | 3% | -4 | 4% | 4%
COc1ccc2ccc3ccc(OC)c(OC(C)=O)c3c2c1 | . | . | . | . | -5% | .
O=C(NCc1ccc2c(c1)OCO2)O[C@@H]1C(=O)c2cc(Br)ccc2O[C@H]1c1ccc2c(c1)OCO2 | . | . | -4% | . | . | .
Cc1[nH]c(C)c2c(=O)n(-c3ccccc3)ncc12 | 0% | 47 | -18% | 12 | -2% | 3%
CCCCOc1ccc(C(=O)N(C)CC(=O)Nc2ccc(C)cc2)cc1 | 5% | -9 | ? | -2 | 1% | -4%
Cc1cc(Cl)c2oc(C(=O)N3CCN(c4cnccn4)CC3)c(C)c2c1 | . | . | . | . | -1% | .
O=C1CC(c2c(Cl)cccc2Cl)c2c(ccc3ccccc23)N1 (stereo not drawn) | -2% | . | . | . | -1% | .
COc1cccc(-n2c(Cn3nc(C(F)F)cc3C(F)F)n[nH]c2=S)c1 | 0% | -4 | -17% | -3 | ? | -5%
Nc1nc2ccc(Cl)cc2[nH]1 | . | . | . | . | 2% | .
Cc1oncc1C(=O)N1CCCC(CO)(Cc2ccc(F)cc2F)C1 (stereo not drawn) | -4% | 38 | 8% | 17* | -2% | 5%
Cc1[nH][nH]c(=O)c1C(c1ccc(-c2ccc(Cl)c(C(=O)O)c2)o1)c1c(C)[nH][nH]c1=O | 16µM* | 12 | 7.1µM* | -2 | -17% | 0%
CCC(=NCc1ccco1)c1c(C(F)(F)F)[nH]n(-c2nc3ccccc3s2)c1=O | -11% | 52* | -19% | 45* | -4% | -11%
SMILES | Sm TGR inh | Shiga inhibitor | Giardia FBPA inh | CHX counter | Tb PYK inh | LmPK inh
Clc1cccc(/C=N\Nc2nccs2)c1 | -10% | 65 | -1% | 20* | 0% | 1%
CS(=O)(=O)N1N=C(c2ccco2)CC1c1cccc([N+](=O)[O-])c1 (stereo not drawn) | 45µM* | 12 | 2% | -2 | 0% | 9%
CCCCN1CC(COCc2ccccc2)Oc2cccc(OCCN3C(=O)[C@@H]4[C@H](C3=O)C3C=C[C@H]4C3)c2S1(=O)=O (stereo partly drawn) | . | . | . | . | -1% | .
COc1ccc2[nH]c(O)c(N=NC(=O)Cc3cccs3)c2c1 | -3% | 39* | -14% | 27* | -1% | 1%
Cc1ccc(C(=O)NCCSC(C)(C)C)cc1 | 7% | 31 | 2% | 43* | 2% | -5%
COc1ccc(S(=O)(=O)N2CCC(C(=O)NN3CCCCC3)CC2)cc1 | . | . | . | . | 0% | .
CCN(CC(=O)Nc1cc(Cl)ccc1C)C(=O)CCOc1ccccc1C | 35µM* | -6 | . | -2 | -5% | 9%
CSc1cccc(NC(=O)c2sc3nc4n(c(=O)c3c2C)CCC4)c1 | -3% | 50* | . | 17* | 2% | 5%
CC(Oc1ccc(F)cc1)C(=O)NCC1(N(C)C)CCCCC1 (stereo not drawn) | -8% | . | . | . | -7% | .
CC(C)(C)c1ccc(-c2noc(-c3ccc4c(c3)CCO4)n2)cc1 | -1% | 35* | 1% | 21* | -1% | -2%
CC(=O)c1ccc2c(c1)C1C=CCC1C(c1ccncc1)N2 (stereo not drawn) | ? | 97* | ? | 18* | -14% | -4%
CCOC(=O)CN(Cc1sccc1C)C(=O)Nc1cccc(OC)c1 | -15% | 48* | -1% | 12* | 4% | 4%
Cc1ccn(-c2ccc(NC(=O)c3cccs3)cc2)n1 | 10% | 82* | -3% | 33* | -10% | -17%
CC(=O)N1N=C(c2ccccc2)CC1c1cccc([N+](=O)[O-])c1 (stereo not drawn) | 3% | . | -1% | -4 | 4% | -1%
Cc1cc(C(=O)NC2CCC(C)CC2)c(C)o1 (stereo not drawn) | -5% | 80* | . | 52* | -2% | -3%
CCOC(=O)c1ccc(N2C(=O)c3n[nH]c(C)c3C2c2cccc(Br)c2)cc1 (stereo not drawn) | -10% | . | . | . | 6% | .
COc1ccc(S(=O)(=O)NCc2ccc(C(=O)O)cc2)cc1 | -5% | -1 | 6% | -3 | -11% | 3%
Cc1ccc(C2=Nc3ccccc3N=C(c3ccco3)C2)c(O)c1 | -14% | 48 | . | 14 | 0% | -2%
CCOc1ccc(-n2c(=O)c3c(C)c(C(=O)N(C)C)sc3n(CC(=O)Nc3c(C)cc(C)cc3C)c2=O)cc1 | -7% | . | . | . | -2% | .
COc1ccc(/C=C2/SC(=O)N(CCNC(=O)C3CCCN3C(=O)c3cccs3)C2=O)cc1 (stereo not drawn) | 4% | 63* | 0% | 32* | -4% | 1%
C[C@H](N)CCCC(C)(C)O | . | . | -1%[21.7 µM] | . | . | .
COc1ccc(NC(C)=O)cc1S(=O)(=O)NC(Cc1ccccc1)C(=O)NCc1ccccc1C (stereo not drawn) | -5% | 10 | 1% | 16* | -5% | 5%
Nc1cc(C(=O)OCC(=O)N2CCCC2=O)ccc1Cl | -1% | . | . | . | -3% | .
Cc1ccc2nc(Nc3ccc(C)c(C)c3)c3nncn3c2c1 | -7% | 28* | 7% | 12 | 2% | -1%
COc1ccc(C2/C=C\CN(C(=O)c3ccc(C)cc3)C(C)C(=O)N2Cc2ccc(F)cc2)cc1 (stereo not drawn) | . | 144* | -7% | 83* | . | .
CN(c1ccccc1)c1nc(N)c([N+](=O)[O-])c(N2CCCC2)n1 | 5% | 81* | 4% | 37* | 6% | -1%
COc1ccc(-c2cc(C(=O)Nc3cc(C)ccc3O)no2)cc1 | 15% | 22 | 19% | 14* | 2% | 0%
